E-sel TNF inh: TNF alpha driven E-selectin expression inhibition. HUVEC TNFa-induced E-selectin immunofluorescence, high content. inhibition, % at 2 µM. hit rate 0.71% among 120,000;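 active = inhibition above the batch mean plus 3 SD, and confirmed as a hit on visual image review, cut at about 43% in these data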;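 also: 0% = TNF-stimulated DMSO wells and 100% = unstimulated control wells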
HUVEC tox TNFa: HUVEC cytotoxicity counter-screen, TNF alpha stimulated; hit rate 0.17% among 93,000; AID 848; HUVEC TNFalpha-stimulated, Hoechst cell count, imaging; cell count reduction, % at 2 µM;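 active = cell count reduction exceeding the screen mean by over 5 SD, scaled to untreated wells per plate, cut at about 78% in these data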;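 also: cells counted after 24 h of TNF alpha exposure following the 1 h pretreatment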
NFkB transloc pot: enhances IL-1B driven NFkB nuclear translocation; activation, % at 2 µM; HUVEC IL-1B NFkB p65 nuclear translocation imaging; hit rate 0.3% among 94,000;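 active = activation above 40%, about the mean plus 3 SD, also judged a hit on visual image review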;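 also: percent activation is computed from the nuclear over cytoplasmic p65 intensity ratio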
NFkB transloc inh: blocks IL-1B driven NFkB nuclear translocation in HUVEC cells | AID 796 | hit rate 0.43% among 94,000 | HUVEC IL-1B NFkB p65 nuclear translocation imaging | inhibition, % at 2 µM;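 active = inhibition above about 30% together with a positive call from visual inspection of the well image, limit read from the data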;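 also: nuclear over cytoplasmic p65 intensity ratio measured by imaging; 0% = IL-1B stimulated DMSO wells and 100% = unstimulated DMSO wells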
VCAM1 TNFa inh: reduces TNF alpha induced VCAM1 expression in HUVEC; inhibition, % at 2 µM; HUVEC TNFa-induced VCAM-1 immunofluorescence, high-content imaging; hit rate 0.48% among 95,000; AID 802;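 active = inhibition above the batch mean plus 3 SD, with images confirmed as a hit by eye, cut at about 37% in these data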;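 also: 0% = TNF-stimulated DMSO wells and 100% = unstimulated control wells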
HUVEC tox IL1B: toxic to HUVEC cells under IL-1B stimulation; HUVEC cell count loss, Hoechst imaging, IL-1B stimulated; cell count reduction, % at 2 µM; hit rate 0.41% among 94,000; AID 845;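 active = cell count reduction more than 3 SD above the screen-wide mean, cut at about 70% in these data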;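 also: normalized per plate to untreated control cells as the no-loss baseline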
An asterisk follows results filed as active. An excerpt weighted towards active compounds, which were near 1.8% of everything screened.

`O=C(NNS(=O)(=O)c1ccc(Cl)cc1)c1cc(-c2ccccc2)nc2ccccc12` gave E-sel TNF inh 2.6.
`Cc1ccccc1Cn1ccc(NC(=O)c2cnn3c2NC(c2ccccc2)CC3C(F)(F)F)n1` (centres undefined) gave E-sel TNF inh 75.2*, HUVEC tox TNFa -34.4, NFkB transloc pot 26.7, NFkB transloc inh -26.7, VCAM1 TNFa inh 4.2 and HUVEC tox IL1B 1.5.
`CN1CCc2c(sc3c2c(=O)n(-c2ccccc2)c2nnc(SCc4ccccc4)n32)C1` gave E-sel TNF inh -27.1.
For C1CCC(c2nn3c(-c4n[nH]c5c4CCC5)nnc3s2)CC1 the results were E-sel TNF inh 43.7, HUVEC tox TNFa -11.7, NFkB transloc pot 15.3, NFkB transloc inh -15.3, VCAM1 TNFa inh -5.6 and HUVEC tox IL1B 2.0.
For CCCCOc1ccc2c(C)cc(=O)oc2c1OCCCC the results were E-sel TNF inh -5.2, HUVEC tox TNFa -12.7, NFkB transloc pot -12.3, NFkB transloc inh 12.3, VCAM1 TNFa inh 22.7 and HUVEC tox IL1B -7.5.
For COc1ccc(C(=O)c2c(C(F)(F)F)oc3c2C(=O)c2ccccc2C3=O)cc1 the results were E-sel TNF inh -4.7, HUVEC tox TNFa 29.9, NFkB transloc pot 31.7, NFkB transloc inh -31.7, VCAM1 TNFa inh 93.8* and HUVEC tox IL1B 7.2.
For COc1cccc(N2CCN(c3ncnc4c3[nH]c3ccc(F)cc34)CC2C)c1 (centres undefined) the results were E-sel TNF inh 96.7*, HUVEC tox TNFa 26.1, NFkB transloc pot -17.1, NFkB transloc inh 17.1, VCAM1 TNFa inh 51.5* and HUVEC tox IL1B 23.5.
For COc1ccc(-n2cnnc2SCC(=O)NC2CCS(=O)(=O)C2)cc1 (centres undefined) the results were E-sel TNF inh -0.8, HUVEC tox TNFa -18.0, NFkB transloc pot 20.3, NFkB transloc inh -20.3, VCAM1 TNFa inh 2.6 and HUVEC tox IL1B -85.3.
`O=C(O)C(=O)/C(=C\c1ccccc1)c1ccc2ccccc2n1` gave E-sel TNF inh 90.6*, HUVEC tox TNFa -8.9, NFkB transloc pot -5.3, NFkB transloc inh 5.3, VCAM1 TNFa inh 2.5 and HUVEC tox IL1B -0.3.
COc1ccc(NC(=S)N2CCC(N(C)CC3CCCO3)CC2)cc1Cl (centres undefined) was read as E-sel TNF inh -11.1.
Screening C/C(Sc1nnc(Cc2ccccc2)o1)=C(/O)c1ccccc1 returned HUVEC tox TNFa -45.9, NFkB transloc pot 0.6, NFkB transloc inh -0.6, VCAM1 TNFa inh -6.0 and HUVEC tox IL1B -13.7.
`Cc1noc(C)c1CSc1nnc(-c2c[nH]c3ccccc23)n1-c1ccc(Cl)cc1` gave E-sel TNF inh -5.7, HUVEC tox TNFa -26.4, NFkB transloc pot 20.9, NFkB transloc inh -20.9, VCAM1 TNFa inh 28.6 and HUVEC tox IL1B -21.6.
Screening CC(C)Oc1ccc(/C=N/NC(=O)C(CSCc2ccccc2)NC(=O)c2ccc([N+](=O)[O-])cc2)cc1 (centres undefined) returned E-sel TNF inh 95.6*, HUVEC tox TNFa -35.5, NFkB transloc pot 8.4, NFkB transloc inh -8.4, VCAM1 TNFa inh 15.7 and HUVEC tox IL1B -4.1.
`O=C(NCc1ccco1)c1ccc(CNc2c(N3CCCCC3)c(=O)c2=O)cc1` gave E-sel TNF inh 2.3.
For Cn1c(SCC(=O)NC2CCCCC2)nnc1-c1cccc(N)c1 the results were E-sel TNF inh 3.2, HUVEC tox TNFa 2.4, NFkB transloc pot 34.4, NFkB transloc inh -34.4, VCAM1 TNFa inh 53.6* and HUVEC tox IL1B -18.7.
For CCn1cc(C(=O)NNC(=O)c2ccc(Cl)cc2)c(=O)c2ccc(C)nc21 the results were E-sel TNF inh -60.0.
`CCCS(=O)(=O)N1CCC(C(=O)NC2CCCC(C)C2C)CC1` (centres undefined) gave E-sel TNF inh -2.6, HUVEC tox TNFa -11.9, NFkB transloc pot 45.9*, NFkB transloc inh -45.9, VCAM1 TNFa inh 2.2 and HUVEC tox IL1B -14.4.
`COc1cc(OC)cc(C(=O)NN2CCCCC2)c1` gave E-sel TNF inh -2.8, HUVEC tox TNFa -11.2, NFkB transloc pot -55.8, NFkB transloc inh 55.8*, VCAM1 TNFa inh 8.2 and HUVEC tox IL1B -4.2.
For COCCCNC(=O)c1ccc(Cn2c(=O)c3ccccc3n(Cc3ccccc3C#N)c2=O)cc1 the results were E-sel TNF inh -15.4, HUVEC tox TNFa -23.9 and VCAM1 TNFa inh -3.7.
For O=C(NCC(F)(F)F)Nc1cccnc1 the results were E-sel TNF inh 28.1, HUVEC tox TNFa -5.3, NFkB transloc pot -77.2, NFkB transloc inh 77.3*, VCAM1 TNFa inh 10.1 and HUVEC tox IL1B 89.8*.
`Cc1nc(NC(C)C)c2cnn(CCc3ccccc3)c2n1` gave E-sel TNF inh 10.5, HUVEC tox TNFa -11.9, NFkB transloc pot -24.8, NFkB transloc inh 24.8, VCAM1 TNFa inh 8.1 and HUVEC tox IL1B 13.5.
Screening CCNc1ccc(C(=O)OCC(=O)N(Cc2ccccc2)C(C)(C)C)cc1[N+](=O)[O-] returned E-sel TNF inh -10.5.
Screening O=C1CCc2nc3sc4c(c3c(=O)n2N1)CCCC4 returned E-sel TNF inh 31.2, HUVEC tox TNFa 0.8, NFkB transloc pot 5.2, NFkB transloc inh -5.2, VCAM1 TNFa inh 0.5 and HUVEC tox IL1B 17.7.
COc1ccnc(Oc2ccccc2)c1C(=O)N/C=N/OCc1ccc(F)cc1Cl was read as E-sel TNF inh -0.2, HUVEC tox TNFa -12.7, NFkB transloc pot -14.3, NFkB transloc inh 14.3, VCAM1 TNFa inh -6.2 and HUVEC tox IL1B 94.9*.
`Cc1noc(C)c1S(=O)(=O)N1CCN(C(c2ccccc2)c2ccc(Cl)cc2)CC1` (centres undefined) gave HUVEC tox TNFa 86.2*, NFkB transloc pot -1.8, NFkB transloc inh 1.8, VCAM1 TNFa inh -15.6 and HUVEC tox IL1B -52.9.
Screening O=C(CCNS(=O)(=O)c1cccs1)N1CCc2ccccc2C1 returned E-sel TNF inh 5.2, HUVEC tox TNFa 5.4, NFkB transloc pot -98.9, NFkB transloc inh 98.9*, VCAM1 TNFa inh -16.0 and HUVEC tox IL1B -3.5.
`CCCCNC(=S)Nc1ccccc1F` gave E-sel TNF inh -3.3, HUVEC tox TNFa -21.5, NFkB transloc pot -5.5, NFkB transloc inh 5.5, VCAM1 TNFa inh 2.4 and HUVEC tox IL1B 89.6*.
COc1ccccc1OCCn1cc(C(=O)c2ccco2)c2ccccc21 was read as E-sel TNF inh 64.5*, HUVEC tox TNFa 9.8, NFkB transloc pot -2.4, NFkB transloc inh 2.4, VCAM1 TNFa inh 3.6 and HUVEC tox IL1B -19.6.
`CC(=O)Nc1nnc(-c2ccc3c(c2)CCCC3)o1` gave HUVEC tox TNFa 4.1, NFkB transloc pot -3.2, NFkB transloc inh 3.3, VCAM1 TNFa inh -4.7 and HUVEC tox IL1B 5.6.
O=S1(=O)C=C(Sc2nnc(-c3ccccc3)o2)c2ccccc21 was read as E-sel TNF inh 99.6*.

Screens: PubChem, Columbia University Molecular Screening Center
